Screens deposited in PubChem by National Center for Advancing Translational Sciences (NCATS).
This is a sample that favours compounds with a hit; in the whole collection about 6.1% have one here.
DRD3 antagonist = blocks the human D3 dopamine receptor | D3R cells, DiscoveRx beta-arrestin luminescence, antagonist mode; hits give low values | max response, negative = inhibition, % | actives 2.5% (n = 360,000) | P35462; in the data active = max response below about -50%; inconclusive = no clear call, values can overlap the other calls; also: % is scaled to controls: 0 for no effect and ±100 for the full control effect
Target sequence (P35462 whole entry, looked up): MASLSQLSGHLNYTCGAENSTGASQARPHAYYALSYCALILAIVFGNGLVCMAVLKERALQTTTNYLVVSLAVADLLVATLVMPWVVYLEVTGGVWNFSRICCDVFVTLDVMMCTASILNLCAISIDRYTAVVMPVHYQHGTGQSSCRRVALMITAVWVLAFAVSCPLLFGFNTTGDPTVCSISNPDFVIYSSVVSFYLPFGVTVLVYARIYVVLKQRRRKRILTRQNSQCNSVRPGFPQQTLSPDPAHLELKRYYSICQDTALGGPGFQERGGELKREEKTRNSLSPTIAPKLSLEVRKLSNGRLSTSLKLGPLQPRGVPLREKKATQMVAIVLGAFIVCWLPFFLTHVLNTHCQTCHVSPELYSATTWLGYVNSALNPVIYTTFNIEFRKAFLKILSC
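Cells plated overnight at 1500 cells/well, then exposed to library compounds with dopamine controls for 90 minutes at 37 degrees C. DiscoveRx reagent added for 30–60 minutes at room temperature; luminescence read, quantitative HTS format.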
D1 potentiator = potentiators of human D1 dopamine receptor | AID 504651 | potentiation, % at 10 µM | HEK293 TREx D1 cells, calcium flux, dopamine EC20 potentiation | P21728 | actives 0.036% (n = 360,000); in the data active = potentiation above about 30%; also: 0% is about no effect
D1 agonist = human D1 receptor agonism; P21728; AID 504660; HEK293 T-REx D1 cells, calcium flux, agonist mode; actives 1% (n = 360,000); activation, % at 2 µM; in the data active = activation above about 30%; also: 0% is about no effect
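Inducible HEK293 T-REx D1 cells, force-coupled to calcium signalling, were plated at 4000 cells/well with tetracycline and held overnight at 30 C. After no-wash calcium dye loading, compound-evoked calcium rise over 180 s flagged agonists.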
DRD3 agonist = activates the human D3 dopamine receptor; AID 652048; actives 0.58% (n = 410,000); D3R DiscoveRx beta-arrestin cells, luminescence, 90 min; max activation, %; in the data active = max activation above about 30%; also: 0% is about no effect
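Cells at 1500/well, incubated overnight, then treated with pinned compounds (dopamine as control) for 90 min at 37 degrees C. DiscoveRx reagent added for 30 - 60 minutes at room temperature; luminescence read.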
D1 antag = blocks dopamine activation of the human D1 receptor; P21728; HEK293 TREx D1 cells, calcium flux, dopamine EC80; hits give low values; activity change, negative = inhibition, % at 10 µM; actives 3.2% (n = 360,000); in the data active = activity change below about -30%; also: % is scaled to controls: 0 for no effect and ±100 for the full control effect
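Inducible Hek293 Trex D1 cells (tetracycline, overnight, 30 C). Calcium dye 30–90 min RT. Antagonist mode: EC80 dopamine added after 180 s compound read.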
Numbers without * were called inactive; ? = inconclusive; · = not tested or not shown.

SMILES	DRD3 antagonist	D1 potentiator	D1 agonist	DRD3 agonist	D1 antag
CN1CCN(C(=O)c2ccc(COc3ccc(Cl)cc3Cl)cc2)CC1	-89*	-9	26	-22	-55*
O=C(NCc1ccco1)c1ccc2c(c1)N(Cc1ccc(Cl)cc1)CCS2	-10	-8	2	-8	-37*
CCc1ccc(CNC(=O)CCCn2c(=O)c3cccn3c3cccnc32)cc1	-14	0	8	-10	5
COC(=O)Cc1ccc(OC2(C)CCN(Cc3ccccc3OC(F)F)C2)cc1 (stereo unspecified)	-59*	·	·	-8	·
COC(=O)c1cc(OC)c(OC)cc1NC(=S)Nc1cccc(Cl)c1	-66*	-6	6	-9	29
COc1ccccc1NC(=O)Cn1cc(S(=O)(=O)Cc2ccccc2)c2ccccc21	·	3	3	8	-12
Cc1c(C(=O)NCc2ccccn2)sc2nc(-c3ccc(F)cc3)cn12	-13	-9	4	-4	-27
CC1CCn2c(nc3cc(C(=O)NCc4ccccc4)ccc32)C1 (stereo unspecified)	·	-2	-1	-10	7
CN(C/C=C/c1ccccc1)Cc1cccc2ccccc12	-100*	1	0	-89	16
CC1CCc2onc(C(=O)N3CCN(c4ccc(Cl)cc4)CC3)c2C1 (stereo unspecified)	·	-4	5	-9	-2
CCCCO	·	·	·	68*	·
Cc1cccc(N(C)C(=S)Oc2ccc3c(c2)CCC3)c1	·	·	·	-3	·
COc1cccc(C(=O)NCCSc2c(C)[nH]c3ccccc23)c1OC	22	-13	16	8	-38*
CCOc1cc2c(cc1C(C)(C)C)NC(=O)CS2	6	-2	0	-2	-85*
COc1cc2[nH]c(Cl)c([N+](=O)[O-])c2cc1OC	-15	-8	1	-9	-31*
CCOc1ccc(/C=C/C(=O)Nc2ccc(C(N)=O)cc2)cc1OC	0	-7	5	2	-3
Cc1ccc2c(CC(=O)Nc3ccc(S(=O)(=O)N4CCCCC4)cc3)coc2c1	·	0	5	6	-73*
CCCNC(=O)c1csc2c1CCCCC2	1	-2	-1	1	10
COc1cccc(N2[C@@H](CC(=O)O)c3ccccc3S2(=O)=O)c1	10	·	·	9	·
COc1ccccc1OCCCCCCN1CCOCC1	-20	-1	-1	-14	10
O=C(COC(=O)c1ccc(S(=O)(=O)NCc2ccco2)cc1)NCc1ccc(F)cc1	-20	-4	4	-13	-41*
CN(C)c1ccc2nc3c(=O)[nH]c(=O)nc-3n(CC(O)C(O)C(O)CO)c2c1 (stereo unspecified)	?	-2	46*	-16	3
O=C1CC(c2cccc(Cl)c2Cl)c2cc3c(cc2N1)OCCO3 (stereo unspecified)	·	0	-1	-8	-18
CCN(C(=O)c1sc2nc3n(c(=O)c2c1C)CCCC3)c1ccccc1F	·	3	35*	-13	-37*
CC1CCc2c(sc(NC(=O)c3ccc(-c4ccccc4[N+](=O)[O-])o3)c2C#N)C1 (stereo unspecified)	-26	-8	1	-13	3
SMILES	DRD3 antagonist	D1 potentiator	D1 agonist	DRD3 agonist	D1 antag
COc1ccc([N+](=O)[O-])cc1/C=N/NC(=O)CNC(=O)c1cccc(F)c1	-117*	2	-1	-30	-11
COc1ccc(N2CCN(C(=O)c3nc(-c4ccc(Cl)cc4)n4c3CCCCC4)CC2)cc1	·	4	0	7	5
O=C(N/N=C/c1ccccc1)c1ccco1	23	-2	2	1	3
O=[N+]([O-])c1ccc(Nc2nc(NCCO)nc(N3CCCC3)n2)cc1	-10	3	0	9	-18
Cc1ccc(-n2nnc(-c3nsc(NC(=O)c4ccccc4C)n3)c2C)cc1Cl	·	-3	3	-14	-4
Cc1ccc(S(=O)(=O)c2nc(Nc3ccccc3)sc2Cl)cc1	-4	-4	3	1	-2
Cc1cc2c(s1)c1cnn(Cc3cccc(Cl)c3F)c(=O)c1n2C	·	6	1	·	11
NC(=O)CC(NC(=O)Cc1cccc2ccccc12)c1ccc(NC2CC3CCC2C3)c([N+](=O)[O-])c1 (stereo unspecified)	-65*	3	-1	-23	6
CCC1=Nc2cc(C(=O)NCCN3CCCC3)ccc2Sc2ccccc21	2	-8	16	0	-30*
Cc1oc(-c2cccc(Cl)c2)nc1CN1CCCC(C(=O)NCc2ccco2)C1 (stereo unspecified)	-19	-4	6	-14	-41*
Cc1ccc(SC[C@H](c2ccccc2)N2CCN(C)CCC2=O)cc1	4	-2	5	-14	3
O=C(O)c1ccc(S(=O)(=O)NC2CCCCC2)cc1	-59*	3	0	0	12
O=C(Nc1ccc2c(c1)OCCO2)c1ccc(Cl)c([N+](=O)[O-])c1	-27	-1	0	-6	-13
Cc1nc(NC(=O)c2ccccc2)sc1C1(C)CC(c2c(Cl)cccc2Cl)=NO1 (stereo unspecified)	7	-8	3	-3	-36*
O=C1c2oc3ccccc3c(=O)c2C(c2cccc(O)c2)N1c1nncs1 (stereo unspecified)	·	-6	0	-17	0
COc1ccc(CNC(=O)C2CCCN(C(=O)c3cnn(-c4ccc(F)cc4)c3-n3cccc3)C2)cc1 (stereo unspecified)	·	3	1	6	5
O=C(NCCc1ccccc1)c1ncn[nH]1	-21	1	5	35*	10
COc1ccc(-n2ncc3c(NC(C)(C)CO)ncnc32)cc1	·	-1	-4	-6	-10
COc1ccc(CCCc2nnc(SCC(=O)Nc3ccccc3F)o2)cc1C	·	-2	15	-14	-30
Fc1cccc(CSc2ccc(-c3ccco3)nn2)c1	32	-5	4	5	6
COc1ccc(C(=O)NNC(=O)c2ccc(C(C)(C)C)cc2)cc1	10	1	2	18	-15
CC(=O)Nc1ccc(OCCCN2CCC(C(O)(c3ccccc3)c3ccccc3)CC2)cc1	-104*	·	·	-12	·
C[C@H](O)[C@@H]1CN2CCc3c([nH]c4ccccc34)[C@@H]2C[C@@H]1N(C)C(=O)NC1CCCCC1	-58*	·	·	-15	·
